# Results reported in PubChem BioAssay (NCI).
# This is part of a sample that, as a whole, favours compounds with a hit. Of some 79,000 tested, about 15% had one in any assay. Values without a mark were called inactive. The source made the active and inactive calls. Rule as the data show it: active = growth inhibition above about 70%; inactive = the rest.
# Experiments:
# [1] = NCI Yeast Anticancer Drug Screen. Data for the rad50 strain (AID 155);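 also: 0% = growth of vehicle-only cultures of the same strain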; details: S. cerevisiae rad50 strain growth inhibition, active compounds read high
# Method in brief: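 Cells are treated with compound, grown, and their growth is then scored against vehicle-only cultures of the same repair-deficient yeast strain.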
# [2] = NCI Yeast Anticancer Drug Screen. Data for the mec2-1 strain (AID 157); details: S. cerevisiae mec2-1 strain, active compounds read high
# Method in brief: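 Test agents were screened against the mec2-1 yeast strain, with defined DNA repair or cell cycle alteration. Growth was scored as inhibition against vehicle-only controls.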
# [3] = NCI Yeast Anticancer Drug Screen. Data for the sgs1 mgt1 strain (AID 161);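 also: 0% = growth of cultures given vehicle only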; details: S. cerevisiae sgs1 mgt1 strain, active compounds read high
# Method in brief: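 Read-out: growth inhibition vs vehicle controls. Cells: mutant yeast strain deficient in DNA damage repair.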
# [4] = NCI Yeast Anticancer Drug Screen. Data for the cln2 rad14 strain (AID 165);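 also: 0% = growth equal to vehicle treated cultures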; details: S. cerevisiae cln2 rad14 strain, active compounds read high
# Method in brief: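 Growth of compound-exposed yeast (cln2 rad14 genotype) measured and expressed as inhibition relative to vehicle.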
# [5] = NCI Yeast Anticancer Drug Screen. Data for the bub3 strain (AID 167); details: S. cerevisiae bub3 mutant strain, active compounds read high
# Method in brief: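 Part of a panel of yeast mutants defective in DNA damage repair or cell cycle regulation. Each strain is grown with compound, and inhibition is calculated relative to solvent-treated cultures.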
# [6] = NCI Yeast Anticancer Drug Screen. Data for the mlh1 rad18 strain (AID 175); details: S. cerevisiae mlh1 rad18 strain growth inhibition, active compounds read high
# Method in brief: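 In this whole-cell yeast screen, a strain with altered DNA damage repair is challenged with compound, and its growth is measured against matched vehicle-treated controls.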
# [7] = at 5.0 µM (retest, dose inferred, filed as 0.5)
# [8] = at 50.0 µM (retest, dose inferred, filed as 5.0)
Structure (SMILES),"growth inhibition [1, 7]","growth inhibition [1, 8]",growth inhibition ([1]; at 50.0 µM),"growth inhibition [2, 7]","growth inhibition [2, 8]",growth inhibition ([2]; at 50.0 µM),"growth inhibition [3, 7]","growth inhibition [3, 8]",growth inhibition ([3]; at 50.0 µM),"growth inhibition [4, 7]","growth inhibition [4, 8]",growth inhibition ([4]; at 50.0 µM),"growth inhibition [5, 7]","growth inhibition [5, 8]",growth inhibition ([5]; at 50.0 µM),"growth inhibition [6, 7]","growth inhibition [6, 8]",growth inhibition ([6]; at 50.0 µM)
NC1=NC(=O)N2CC12 (stereo not given),30%,36%,48.5%,13%,7%,-9.3%,25%,16%,8.2%,20%,15%,11.4%,21%,18%,7%,29%,52%,6.4%
CC12CCC3C(CCC4Cc5nc6nnnn6cc5CC43C)C1CCC2O (stereo not given),4%,79% (active),55%,20%,71% (active),40.9%,14%,85% (active),51%,4%,44%,29.6%,2%,38%,53.8%,11%,82% (active),47%
[C-]#[O+].[C-]#[O+].[Mo].[N-]=Nc1ccc([N+](=O)[O-])cc1.[c-]1[c-][c-][cH-][c-]1,-1%,69%,93.7% (active),-6%,55%,21.3%,2%,86% (active),84.9% (active),9%,26%,8.7%,-12%,71% (active),4.95%,2%,75% (active),79.3% (active)
NC(=O)c1ccc(C(=O)Nc2ccc([As](=O)(O)O)cc2)cc1,30%,21%,-3.85%,6%,3%,-26.7%,22%,3%,-43.2%,2%,-14%,49.4%,-7%,1%,-13.1%,11%,9%,-15.9%
CC[S+](C)c1ccc(-c2c3nc(c(-c4ccc([S+](C)CC)cc4)c4ccc([nH]4)c(-c4ccc([S+](C)CC)cc4)c4nc(c(-c5ccc([S+](C)CC)cc5)c5ccc2[nH]5)C=C4)C=C3)cc1 (stereo not given),95% (active),95% (active),86.8% (active),98% (active),97% (active),90.7% (active),73% (active),97% (active),91.8% (active),56%,96% (active),89.5% (active),94% (active),96% (active),89% (active),96% (active),95% (active),88.5% (active)
CCC[CH2][Pb]([CH2]CCC)([CH2]CCC)[n]1ccnc1,99% (active),99% (active),90.2% (active),99% (active),99% (active),92.7% (active),98% (active),98% (active),93.7% (active),97% (active),99% (active),91.6% (active),99% (active),93% (active),92.2% (active),99% (active),99% (active),91% (active)
N#CC(C#N)=NNc1cccc(Cl)c1Cl,43%,73% (active),90.8% (active),48%,75% (active),92.7% (active),31%,100% (active),93.2% (active),71% (active),100% (active),90.7% (active),25%,100% (active),91.8% (active),41%,66%,90.2% (active)
CN1C(=O)C23CC4=CC=CC(O)C4N2C(=O)C1(CO)SS3 (stereo not given),99% (active),99% (active),92.8% (active),99% (active),100% (active),95% (active),99% (active),100% (active),93.2% (active),99% (active),99% (active),92.5% (active),99% (active),99% (active),93.5% (active),99% (active),99% (active),93.5% (active)
O=C(OCC(CCl)OC(=O)C(Cl)(Cl)Cl)C(Cl)(Cl)Cl (stereo not given),2%,-5%,52.2%,12%,16%,46.4%,-31%,-16%,67%,2%,0%,78.5% (active),1%,-4%,55.3%,-30%,-53%,54.8%
CC(=O)[O][Pb]([O]C(C)=O)([O]C(C)=O)[c]1ccccc1,71% (active),98% (active),90.5% (active),74% (active),99% (active),93.5% (active),86% (active),99% (active),93.6% (active),35%,99% (active),89.2% (active),86% (active),99% (active),91.8% (active),91% (active),98% (active),91.2% (active)
